# Screening data from PubChem BioAssay.
# Rango complex inh: inhibitors of Rango-importin beta complex formation; Q14974; Rango CFP/YFP FRET sensor + importin beta, 45 min; Potency, µM (series often up to 92.2 µM), for inactives: top-dose inhibition of complex formation; hit rate 0.031% among 340,000;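 also: potency is read from the fitted curve at half-maximal effect; 0% = DMSO wells and 100% = buffer wells lacking importin beta; nearly all actives have a fitted effect of over 15% in size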
# Target sequence (Q14974 whole entry, looked up): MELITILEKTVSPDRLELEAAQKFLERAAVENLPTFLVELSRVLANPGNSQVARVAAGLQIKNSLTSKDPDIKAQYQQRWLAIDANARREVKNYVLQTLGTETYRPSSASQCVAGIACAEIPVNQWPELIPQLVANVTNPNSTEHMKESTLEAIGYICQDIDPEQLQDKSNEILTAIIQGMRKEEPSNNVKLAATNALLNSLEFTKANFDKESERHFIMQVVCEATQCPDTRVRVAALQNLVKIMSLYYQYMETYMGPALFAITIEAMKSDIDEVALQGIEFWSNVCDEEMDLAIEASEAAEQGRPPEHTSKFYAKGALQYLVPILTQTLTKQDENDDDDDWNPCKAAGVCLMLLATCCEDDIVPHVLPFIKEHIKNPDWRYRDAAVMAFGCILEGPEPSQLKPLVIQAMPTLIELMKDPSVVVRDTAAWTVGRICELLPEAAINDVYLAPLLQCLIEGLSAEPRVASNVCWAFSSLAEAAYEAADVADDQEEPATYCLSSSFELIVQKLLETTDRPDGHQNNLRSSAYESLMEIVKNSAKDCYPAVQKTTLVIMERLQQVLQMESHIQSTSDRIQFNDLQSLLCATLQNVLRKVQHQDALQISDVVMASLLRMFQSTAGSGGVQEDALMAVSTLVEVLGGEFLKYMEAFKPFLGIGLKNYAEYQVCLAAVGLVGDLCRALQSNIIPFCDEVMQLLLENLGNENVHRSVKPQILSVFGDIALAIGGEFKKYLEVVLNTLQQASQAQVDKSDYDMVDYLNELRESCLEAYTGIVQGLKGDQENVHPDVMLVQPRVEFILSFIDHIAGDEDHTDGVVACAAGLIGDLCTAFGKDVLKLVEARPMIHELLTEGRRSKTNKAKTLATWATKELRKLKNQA
#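 Inhibition scored from the CFP 486 nm/YFP 530 nm FRET ratio 45 min after adding 0.125 microM importin beta to 50 nM Rango biosensor preincubated 5 min with compound (room temperature, PBS with DTT, Tween-20, BSA). No-importin wells as positive control.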
# ClpP mod: qHTS Assay for Activators of ClpP; hit rate 1.9% among 340,000; purified B. subtilis ClpP, FRET peptide cleavage, 20 min; ATP-dependent Clp protease proteolytic subunit (Bacillus subtilis (strain 168)), P80244; AID 651965, 2013; Potency, µM (titrated, usually from 57.5 µM), for the others: at the top dose activity change, negative = active; active = well fitted falling curve with a large enough effect; inconclusive = small, poorly fitted or top-dose-only effect; inactive = no such curve, though single readings can be large or run the other way; also: potency is read from the fitted curve at half-maximal effect; the source files actives as falling curves though it sought activators and does not explain the sign; nearly all actives have a fitted effect of over 65% in size
#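 ClpP 10 microg/mL final, pH 8 Tris/KCl buffer with BSA, glycerol, Tween-20; compound pinned in; FRET-FV substrate; RT 20 min; Ex320/Em430; ΔFRET vs ADEP 5.8 microM, DMSO, no enzyme.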
# MBNL1-CUG inh: inhibitors of human MBNL1 binding to CUG repeat RNA. TR-FRET MBNL1-His/biotin-(CUG)12 binding, 665/545 ratio. Potency, µM (top dose mostly 57.5 µM), for the others: at the top dose activity change, negative = inhibition, usual class: inhibitors. hit rate 0.036% among 280,000. AID 2675; active = well fitted inhibition curve with a large enough effect in the signal ratio, with a control signal flat, not every such curve was filed as active; inconclusive = small, poorly fitted or top-dose-only effect, or effect the other way, or a change in a side signal; inactive = no such curve, though single readings can be large or run the other way; the % refers to the signal ratio; also: potency is read from the fitted curve at half-maximal effect; % is scaled to controls: 0 for no effect and ±100 for the full control effect
#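 Ratiometric TR-FRET (665 over 545 nm, excitation 340 nm) tracks disruption of MBNL1-His/biotin-(CUG)12 complex after 60 min at room temperature, with compounds at 92 nM to 58 uM final.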
# CBFb RUNX1 block: blocks binding between human CBF-beta and RUNX1; Q01196+Q13951; AlphaScreen CBFb-His/RUNX1-biotin binding, biochemical; Potency, µM (highest dose often 59.8 µM), without a hit: top-dose activity, negative = inhibition, actives largely listed as inhibitors; 230,000 tested, under 10 active; AID 1477; active = well fitted curve in the direction sought with a large enough effect; inconclusive = small, poorly fitted or top-dose-only effect, or effect the other way, or another doubt; inactive = no such curve, though single readings can be large or run the other way; also: % of control where 0% means no effect
#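 CBF-beta (His) and RUNX1 (biotin), 30 nM each; 20 min preassociation; + compound, 15 min; + beads 50 ng each (Ni, streptavidin), 90 min; RT; AlphaScreen read.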
# Rango release inh: prevents RanGTP from dissociating the Rango-importin beta complex; O95149+P62826; Biochemical FRET Rango-importin beta, RanGTP-induced dissociation; Potency, µM (doses to about 46.1 µM), inactives show top-dose activity change, negative = inhibition; hit rate 0.071% among 340,000; AID 540253; also: potency is read from the fitted curve at half-maximal effect; % of control where 0% means no effect; nearly all actives have a fitted effect of over 45% in size
#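 Quantitative HTS using a FRET biosensor: 0.1 uM Rango, 0.25 uM importin beta, 0.6 uM Ran, 2 mM GTP, 0.2 uM RCC1 final, PBS with DTT, Tween-20 and BSA. Post-read taken 45 min after Ran addition.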
# * marks the source's active call; other numbers are inactive results; i = inactive; u = inconclusive; x = no result given; ! = not confirmed by another sample; [ ] = remark or other dose. This is one part of a sample in which hits are shown more often than they occur. Unless noted, calls follow the shape of the full dose curve.
SMILES,Rango complex inh,ClpP mod,MBNL1-CUG inh,CBFb RUNX1 block,Rango release inh
Cc1cc(C)n(-c2nc(NCC(C)O)c3c4c(sc3n2)COC(C)(C)C4)n1 (stereo unspecified),-5%,28µM*,-6%,-2%,0%
COc1ccc(-c2csc3ncnc(Nc4ccc(OC)cc4OC)c23)cc1,x,40µM*,x,x,x
CNc1nn(-c2cccc(Cl)c2)nc1N,1%,32µM*,1%,-6%,-12%
CCOc1ccc2[nH]c(=O)c(CN(Cc3ccco3)Cc3nnnn3Cc3ccccc3)cc2c1,u,u,u,-5%,-11%
CCOC(=O)c1cc(-c2nnc(-c3ccc(Oc4ccccc4)cc3)o2)c(C)nc1C,0%,3.2µM*,4%,9%,11%
Cc1cc(C)cc(N(CC(=O)NCc2ccccc2Cl)S(=O)(=O)c2c(C)noc2C)c1,x,1%,x,x,x
COc1ccc(S(=O)(=O)N(CC(=O)NCCSc2ccc(C)cc2)c2ccc(C)cc2)cc1,x,0%,x,x,x
Cn1nnc2c(NCc3ccco3)nccc21,-1%,16µM*,-8%,6%,-7%
COc1cccc2c1OC(=O)CC2c1ccccc1C (stereo unspecified),x,x,x,5%[89.1 µM],x
Cc1ccc(-n2ncc3c(N4CCCCCC4)ncnc32)cc1C,x,-17%,x,x,x
Cn1cc(S(=O)(=O)c2ccccc2)c(=O)c2cc(F)c(N3CCOCC3)cc21,10%,28µM*,7%,x,23%
COc1ccc(CNC(=O)c2cc3c(=O)n4cccc(C)c4nc3s2)cc1,x,-24%,x,x,x
CCn1cc(C(=O)OCC(=O)N2C(C)CCCC2C)c(=O)c2ccc(C)nc21 (stereo unspecified),-3%,16µM*,1%,5%,-1%
Cc1cc(/C=N\NC(=O)COc2cccc3cccnc23)c(C)n1-c1ccccc1,4%,-3%,-5%,-5%,-1%
O=C(Cn1c2ccccc2c(=O)c2ccccc21)Nc1ccccc1F,u,13µM*,22%,0%,u
O=C(CSc1nc(=O)n(Cc2ccncc2)c2c1CCC2)Nc1ccc(F)cc1F,x,0%,x,x,x
O=c1c2c3nc4ccccc4nc3n(-c3ccc4c(c3)OCCO4)c2ncn1CC1CCCO1 (stereo unspecified),x,x,13%,0%,x
CCOc1ccccc1NC(=O)NNC(=O)c1ccc2ccccc2c1,-1%,32µM*,18%,x,-1%
Cc1ccc(Cl)cc1NC(=O)CN1C(=O)CSc2ccc(S(=O)(=O)N3CCCC3)cc21,x,0%,x,x,x
C=CCC(C)(O)C(=O)OCC (stereo unspecified),x,x,x,13%,x
Cc1ccc(Nc2c(-c3ccco3)nc3ccc(C)cn23)cc1,x,6.3µM*,x,x,x
CCC(C)NC(=O)NC1C(NC(=O)NC(C)CC)N(C)C(=O)N1C (stereo unspecified),0%,-2%,-6%,1%,0%
O=C(CNC(=S)NC(=O)c1ccc(Cl)cc1)c1ccccc1,0%,28µM*,x,7%,-1%
COc1ccc(S(=O)(=O)c2c(N)n(Cc3ccco3)c3nc4ccccc4nc23)cc1,u,16µM*,9%,-7%,u
Cc1ccc(S(=O)(=O)c2c(N)n(CCCN(C)C)c3nc4ccccc4nc23)cc1,-3%,4%,5%,18%,-11%
CCOC(=O)c1cccc(COC(=O)c2cccc(-c3nnc(-c4ccccc4)o3)c2)c1,1%,32µM*,-3%,11%,-3%
COc1cccc(-n2ccnc2SCC(=O)Nc2nccs2)c1,-3%,28µM*,0%,-9%,-18%
Nc1nc(N)c2c(Oc3ccc(F)cc3)cccc2n1,x,4%,x,x,x
NS(=O)(=O)c1ccc(CCNc2nc3c(-c4cccc(F)c4)nnn3c3ccccc23)cc1,-2%,22µM*,x,10%,-9%
